Source: PubChem BioAssay (NCATS)
“And” between values parts separate entries of the source, which are not always exact repeats. Equal values may be shown once. Records with an inconclusive call do not appear. The source made the active and inactive calls. Calls follow the shape of the dose curve; as a rule, active = well fitted curve in the direction sought with a large enough effect; inconclusive = small, poorly fitted or top-dose-only effect, or another doubt; inactive = no such curve, though single readings can be large or run the other way.

Test: qHTS Assay for Identifying Gametocytocidal Compounds (AID 743244);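 also: actives lower the fluorescent signal which means gametocytes are killed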
Details: P. falciparum 3D7 stage III-V gametocytes, alamarBlue, 72 h; max response: hits give low values
Outline: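 In this qHTS viability screen, late-stage 3D7 gametocytes are incubated with compound for 72 h, then with alamarBlue for 24 h; reduced resorufin fluorescence marks killing.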
% is scaled to controls: 0 for no effect and ±100 for the full control effect.

| Compound | max response |
| --- | --- |
| CN1CC(=O)N2[C@H](c3ccc4c(c3)OCO4)c3[nH]c4ccccc4c3C[C@@H]2C1=O | -3.23% (inactive) |
| O=S(=O)(O)c1ccc2nc(-c3ccccc3)[nH]c2c1 | 9.66% (inactive) |
| C[C@@H](O[C@H]1OCCN(Cc2n[nH]c(=O)[nH]2)[C@H]1c1ccc(F)cc1)c1cc(C(F)(F)F)cc(C(F)(F)F)c1 | 16.6% (inactive) |
| CCCCC/C=C\C/C=C\CCCCCCCC(=O)NC(C)c1ccccc1 (centres undefined) | -1.75% (inactive) |
| CCOC(=O)Cn1cccc1-c1nc(-c2ccc(OC)cc2)c(-c2ccc(OC)cc2)s1 | 9.5% (inactive) |
| CN1CCC(N(Cc2cccs2)c2ccccc2)CC1 | 8.89% (inactive) |
| N#C/C(=C1/SC[C@@H](c2ccc(Cl)cc2Cl)S1)n1ccnc1 | 8.83% (inactive) and -5.83% (inactive) and 7.31% (inactive) |
| CC(NN)c1ccccc1 (centres undefined) | -6.49% (inactive) |
| O=C1[C@@H]2[C@H]3CC[C@H](C3)[C@@H]2C(=O)N1CCCCN1CCN(c2ncccn2)CC1 | 4.19% (inactive) |
| COC(=O)C1=C(C)NC(COC(N)=O)=C(C(=O)OC(C)C)C1c1cccc(Cl)c1Cl (centres undefined) | -16.2% (inactive) |
| CCCCNc1ccc(C(=O)OCCN(CC)CC)cc1 | -4.4% (inactive) |
| Cc1cc(O)c2c(O)c3c(O)cccc3cc2c1 | 12.2% (inactive) |
| NC(=O)COCCN1CCN(C(c2ccccc2)c2ccc(Cl)cc2)CC1 (centres undefined) | -3.31% (inactive) |
| c1ccc(C(O[C@H]2CCCN(CCc3ccc4c(c3)OCO4)C2)c2ccccc2)cc1 | -6.18% (inactive) |
| CN1C(=O)CC(C)(c2ccccc2)C1=O (centres undefined) | -8.12% (inactive) |
| CC(CCc1ccc2c(c1)OCO2)NN (centres undefined) | 15.4% (inactive) |
| Nc1ncnc2nc[nH]c12 | 3.66% (inactive) |
| COc1c(N2C[C@@H]3CCCN[C@@H]3C2)c(F)cc2c(=O)c(C(=O)O)cn(C3CC3)c12 | 11.5% (inactive) and 6.91% (inactive) |
| CCCC(=O)O[C@]1(C(=O)COC(=O)CC)CC[C@H]2[C@@H]3CCC4=CC(=O)CC[C@]4(C)[C@H]3[C@@H](O)C[C@@]21C | 31.6% (inactive) |
| CC(C)(C)C(=O)OCOC(=O)C1N2C(=O)CC2S(=O)(=O)C1(C)C (centres undefined) | 0.683% (inactive) |

| Compound | max response |
| --- | --- |
| O=C(O)CCC(=O)OC[C@@H](NC(=O)C(Cl)Cl)[C@H](O)c1ccc([N+](=O)[O-])cc1 | -4.91% (inactive) |
| O=C(Nc1ccc(S(=O)(=O)N2CCOCC2)cc1)c1cc(Cl)ccc1NS(=O)(=O)c1ccc(Cl)s1 | 15.3% (inactive) |
| CNC[C@H](O)[C@@H](O)[C@H](O)[C@H](O)CO | 10.7% (inactive) |
| O=C(CCCCC(=O)Nc1c(I)cc(I)c(C(=O)O)c1I)Nc1c(I)cc(I)c(C(=O)O)c1I | 35.4% (inactive) |
| CCNC(=O)NCCCOc1cccc(CN2CCCCC2)c1 | -8.1% (inactive) |
| CCOC(=O)C1=C(C)NC(C)=C(C(=O)OCC)C1c1ccccc1/C=C/C(=O)OC(C)(C)C | 4.06% (inactive) |
| C[C@H](CN1CCCC1)C(=O)c1ccc(C(F)(F)F)cc1 | 15.3% (inactive) |
| CCO[C@H](Cc1ccc(OCCc2ccc(OS(C)(=O)=O)cc2)cc1)C(=O)O | 6.84% (inactive) |
| CC(=O)Nc1c(I)c(NC(C)=O)c(I)c(C(=O)O)c1I | -5.52% (inactive) |
| CC(C)OC(=O)c1cc2c(OCC(O)CNC(C)(C)C)cccc2[nH]1 (centres undefined) | 0.786% (inactive) |
| OCCc1ccccc1 | 0.746% (inactive) |
| CN1C(CSCC(F)(F)F)Nc2cc(Cl)c(S(N)(=O)=O)cc2S1(=O)=O (centres undefined) | 2.14% (inactive) |
| COc1cc(NS(=O)(=O)c2ccc(N)cc2)nc(C)n1 | 34.9% (inactive) |
| O=C(COCCOCCOCC(=O)Nc1c(I)cc(I)c(C(=O)O)c1I)Nc1c(I)cc(I)c(C(=O)O)c1I | 31% (inactive) |
| C[C@@]12CCC[C@H]1[C@@H]1CC[C@H]3C[C@@H](O)CC[C@]3(C)[C@H]1CC2 | 4.41% (inactive) |
| N[C@@H](Cc1cc(I)c(O)c(I)c1)C(=O)O | 18.2% (inactive) |
| CCC[C@H](N[C@@H](C)C(=O)N1[C@H](C(=O)O)C[C@@H]2CCCC[C@@H]21)C(=O)OCC | -14.5% (inactive) |
| O=C1CC[C@H](C(=O)N2CCCCC2)N1 | -15.9% (inactive) |
| Cc1cccc(N(C)C(=S)Oc2ccc3c(c2)CCC3)c1 | 14.9% (inactive) |
